PubChem BioAssay (NCATS)
Records with an inconclusive call do not appear. Activity calls are given as the source filed them. Calls follow the shape of the dose curve; as a rule, active = well fitted curve in the direction sought with a large enough effect; inconclusive = small, poorly fitted or top-dose-only effect, or another doubt; inactive = no such curve, though single readings can be large; an effect the other way counts as inactive or inconclusive.

How the values were obtained:
[1] = P-glycoprotein substrates identified in KB-8-5-11 adenocarcinoma cell line, qHTS therapeutic library screen (AID 1346987); also: nearly all actives have a fitted effect of over 65% in size
In short: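 KB-8-5-11, a colchicine-selected P-gp-overexpressing KB-3-1 subline, was grown without colchicine for the assay. Cells were seeded at 500 cells/well, dosed in concentration-response and incubated 72 h at 37 degree C, 5% CO2. Viability was read by CellTiter-Glo luminescence.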

[2] = NS1 protein of Zika virus - qHTS assay to identify small molecule inhibitors in human HEK 293 cells (AID 1347053);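 also: series mostly up to about 46 µM; plate controls were infected untreated cells for no effect and uninfected cells for full effect; nearly all actives have a fitted effect of over 55% in size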
In short: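 Following 20 h seeding, HEK 293 cells took compound, then 1 h later ZIKV MR766 (MOI = 0.5). Incubation ran 24 h at 37 C before TR-FRET detection of NS1; a drop in signal indicates inhibition.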

[3] = qHTS of pediatric cancer cell lines to identify multiple opportunities for drug repurposing: Primary screen for TC32 cells (AID 1347089); also: % is scaled to controls: 0 for no effect and ±100 for the full control effect; nearly all actives have a fitted effect of over 60% in size
In short: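 A viability screen of TC32 cells was run over 48 h, with primary MIPE doses spanning 0.78 nM–46 µM and NPC doses 0.59 nM–46 µM. ATP luminescence (CellTiter-Glo) served as the read-out.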

[4] = qHTS of pediatric cancer cell lines to identify multiple opportunities for drug repurposing: Primary screen for DAOY cells (AID 1347090);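 also: series mostly up to about 46 µM; plate controls were DMSO for no effect and bortezomib for full effect; nearly all actives have a fitted effect of over 55% in size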
In short: (§1)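 Viability measured as metabolically active cells via CellTiter-Glo luminescence following 48 hours of compound exposure, 11-point dilutions in confirmatory testing. 500-1,000 cells/well plated 5 hours before dosing; controls were DMSO and 2.3 µM bortezomib.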

[5] = qHTS of pediatric cancer cell lines to identify multiple opportunities for drug repurposing: Primary screen for A673 cells (AID 1347092); also: % is scaled to controls: 0 for no effect and ±100 for the full control effect; nearly all actives have a fitted effect of over 45% in size
In short: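 Titration-based qHTS on A673 cells: MIPE compounds spanned 11 points (0.78 nM to 46 µM final), NPC compounds 8 points (0.59 nM to 46 µM final). Viability after 48 h was measured by ATP luminescence.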

[6] = qHTS of pediatric cancer cell lines to identify multiple opportunities for drug repurposing: Primary screen for SK-N-MC cells (AID 1347093); also: potency is read from the fitted curve at half-maximal effect;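 as to activity change, negative = cytotoxic: series mostly up to about 46 µM; plate controls were DMSO neutral control for no effect and bortezomib for full effect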
In short: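 Metabolically active cells were quantified by ATP-dependent luminescence (CellTiter-Glo, 15 min at room temperature) following 48 h treatment. Cells had been plated at 500-1,000 per well and settled for 5 h beforehand.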

[7] = qHTS of pediatric cancer cell lines to identify multiple opportunities for drug repurposing: Primary screen for SJ-GBM2 cells (AID 1347091);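 also: plate controls were DMSO neutral control for no effect and bortezomib for full effect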
In short: as §1

COc1cc(C)c(Cc2cnc(N)nc2N)cc1OC
inactive: Potency [1] | Potency [2] | Potency [3] | Potency [4] | Potency [5]
active: Potency [6] 11.9 µM

COc1ccccc1O
inactive: Potency [1] | Potency [2] | Potency [3] | Potency [4] | Potency [7] | Potency [5] | Potency [6]

CCOC(=O)[C@H](CCc1ccccc1)N[C@@H](C)C(=O)N1C(=O)N(C)C[C@H]1C(=O)O
inactive: Potency [1] | Potency [2] | Potency [3] | Potency [7] | Potency [5] | Potency [6]

CC(=O)CCC(=O)O
inactive: Potency [1] | Potency [2] | Potency [3] | Potency [4] | Potency [7] | Potency [5] | Potency [6]

CCOc1ccc2ccccc2c1C(=O)N[C@@H]1C(=O)N2[C@@H]1SC(C)(C)[C@@H]2C(=O)O
inactive: Potency [1] | Potency [2] | Potency [3] | Potency [4] | Potency [5] | Potency [6]

CCCCOC(=O)c1ccc(O)cc1
inactive: Potency [1] | Potency [2] | Potency [3] | Potency [4] | Potency [7] | Potency [6]

NS(=O)(=O)c1cc2c(cc1C(F)(F)F)NC(Cc1ccccc1)NS2(=O)=O (stereo not given)
inactive: Potency [1] | Potency [2] | Potency [3] | Potency [4] | Potency [5] | Potency [6]

Nc1nc2c(ncn2CCC(CO)CO)c(=O)[nH]1
inactive: Potency [1] | Potency [2] | Potency [3] | Potency [4] | Potency [5] | Potency [6]

CN(C)CCN(Cc1ccccc1)c1ccccn1
inactive: Potency [1] | Potency [2] | Potency [3] | Potency [4] | Potency [5]

Cc1cc(CC(=O)O)n(C)c1C(=O)c1ccc(Cl)cc1
inactive: Potency [1] | Potency [2] | Potency [3] | Potency [4] | Potency [7] | Potency [5] | Potency [6]

NS(=O)(=O)c1cc2c(cc1Cl)NC(CSCc1ccccc1)=NS2(=O)=O
inactive: Potency [1] | Potency [2] | Potency [3] | Potency [4] | Potency [5] | Potency [6]

CC(=O)Oc1ccc(C2(c3ccc(OC(C)=O)cc3)C(=O)Nc3ccccc32)cc1
inactive: Potency [1] | Potency [2] | Potency [3] | Potency [7] | Potency [5]

c1ccc2c(CC3=NCCN3)cccc2c1
inactive: Potency [1] | Potency [2] | Potency [3] | Potency [4] | Potency [5]

CC(C)(C)C(=O)NCCCC(=O)O
inactive: Potency [1] | Potency [2] | Potency [3] | Potency [7] | Potency [5] | Potency [6]

COc1cc(C(=O)N2CCOCC2)cc(OC)c1OC
inactive: Potency [1] | Potency [2] | Potency [3] | Potency [4] | Potency [7] | Potency [5] | Potency [6]

C[C@@H](O)[C@H](N)C(=O)O
inactive: Potency [1] | Potency [2] | Potency [3] | Potency [4] | Potency [5] | Potency [6]

O=C(O)CN1C(=O)c2cccc3cccc(c23)C1=O
inactive: Potency [1] | Potency [2] | Potency [3] | Potency [4] | Potency [7] | Potency [6]

CC1(C)[C@@H]2CC[C@@]1(C)C(=O)C2
inactive: Potency [1] | Potency [2] | Potency [3] | Potency [4] | Potency [5] | Potency [6]

CC1(C)Oc2ccc(C#N)cc2[C@@H](N2CCCC2=O)[C@@H]1O
inactive: Potency [1] | Potency [2] | Potency [3] | Potency [4] | Potency [7] | Potency [5] | Potency [6]

N[C@H]1C(O)O[C@H](CO)[C@@H](O)[C@@H]1O (stereo not given in full)
inactive: Potency [1] | Potency [2] | Potency [3] | Potency [4] | Potency [5] | Potency [6]

CC1(C)OC(=O)NC1=O
inactive: Potency [1] | Potency [2] | Potency [3] | Potency [7] | Potency [5] | Potency [6]

Cc1cc(O)cc2c1O[C@](C)(CCC[C@H](C)CCC[C@H](C)CCCC(C)C)CC2
inactive: Potency [1] | Potency [2] | Potency [3] | Potency [4] | Potency [7] | Potency [5] | Potency [6]

N[C@H](C(=O)O)c1ccc(O)cc1
inactive: Potency [1] | Potency [2] | Potency [3] | Potency [4] | Potency [5] | Potency [6]

C[C@@H]1CC[C@@]2(OC1)O[C@H]1C[C@H]3[C@@H]4CC[C@H]5C[C@@H](O)CC[C@]5(C)[C@H]4CC(=O)[C@]3(C)[C@H]1[C@@H]2C
inactive: Potency [1] | activity change, negative = inhibition [2] -2.82% [at 4.81 µM] | activity change, negative = cytotoxic [3] 10.8% [at 4.81 µM] | activity change, negative = cytotoxic [4] 10.7% [at 4.84 µM] | activity change, negative = cytotoxic [7] 26.5% [at 4.84 µM] | activity change, negative = cytotoxic [5] 9.64% [at 4.84 µM] | activity change, negative = cytotoxic [6] 6.15% [at 4.84 µM]

O=C1NS(=O)(=O)c2ccccc21
inactive: Potency [1] | Potency [2] | Potency [3] | Potency [4] | Potency [7] | Potency [5] | Potency [6]

Cc1cccc(Nc2cc(Cl)nc(SCC(=O)O)n2)c1C
inactive: Potency [1] | Potency [2] | Potency [3] | Potency [7] | Potency [5] | Potency [6]

Nc1ccc(S(=O)(=O)Nc2ccccc2)cc1
inactive: Potency [1] | Potency [2] | Potency [3] | Potency [7] | Potency [5] | Potency [6]

Nc1ccc(S(=O)(=O)Nc2ccc(Cl)nn2)cc1
inactive: Potency [1] | Potency [2] | Potency [3] | Potency [4] | Potency [5] | Potency [6]

CN(C)CCCO[C@@H]1[C@H]2OC(C)(C)O[C@H]2O[C@@H]1C(O)CO (stereo not given in full)
inactive: Potency [1] | Potency [2] | Potency [3] | Potency [4] | Potency [5] | Potency [6]

CCCCC(CC)COC(=O)c1ccccc1O (stereo not given)
inactive: Potency [1] | Potency [2] | Potency [4] | Potency [7] | Potency [5] | Potency [6]

CS(=O)(=O)c1ccc([C@@H](O)[C@@H](CF)NC(=O)C(Cl)Cl)cc1
inactive: Potency [1] | Potency [2] | Potency [7] | Potency [5] | Potency [6]
